The target in experiment [1] is RAC-alpha serine/threonine-protein kinase (Homo sapiens) (UniProt P31749). The note with it: at 0.1 µM.
Experiment [2] shares this target. The note with it: at 1 µM.
The target of experiment [3] is RAC-beta serine/threonine-protein kinase (Homo sapiens) (UniProt P31751). Conditions: at 0.1 µM.
Experiment [4] shares this target. Conditions: at 1 µM.
For experiment [5], the target named is RAC-gamma serine/threonine-protein kinase (Homo sapiens) (UniProt Q9Y243). Conditions: at 0.1 µM.
Experiment [6] has the same target. The note with it: at 1 µM.
Experiment [7] addresses G protein-coupled receptor kinase 6 (Homo sapiens) (UniProt P43250). The note with it: at 0.1 µM.
Experiment [8] has the same target. Conditions: at 1 µM.
Experiment [9] deals with T1, Rhodopsin kinase GRK7 (Homo sapiens) (UniProt Q8WTQ7).
T1 sequence (whole entry): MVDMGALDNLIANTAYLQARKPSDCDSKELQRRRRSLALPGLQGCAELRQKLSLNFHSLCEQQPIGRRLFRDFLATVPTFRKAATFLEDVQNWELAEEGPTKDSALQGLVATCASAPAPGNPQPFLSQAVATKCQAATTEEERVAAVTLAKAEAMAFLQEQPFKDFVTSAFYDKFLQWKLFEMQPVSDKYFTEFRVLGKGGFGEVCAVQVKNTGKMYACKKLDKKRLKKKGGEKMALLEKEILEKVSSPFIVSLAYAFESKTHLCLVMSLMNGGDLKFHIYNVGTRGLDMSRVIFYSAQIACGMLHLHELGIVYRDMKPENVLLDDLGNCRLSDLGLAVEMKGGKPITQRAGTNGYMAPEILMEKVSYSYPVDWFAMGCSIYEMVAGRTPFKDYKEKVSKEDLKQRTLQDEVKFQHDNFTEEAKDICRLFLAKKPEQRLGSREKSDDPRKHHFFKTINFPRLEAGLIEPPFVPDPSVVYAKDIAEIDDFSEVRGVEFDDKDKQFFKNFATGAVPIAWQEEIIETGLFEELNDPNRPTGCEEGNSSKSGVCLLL
Conditions: at 0.1 µM.

Experiment [10] deals with T1, Rhodopsin kinase GRK7 (Homo sapiens). The note with it: at 1 µM.
The target of experiment [11] is Serine/threonine-protein kinase MRCK alpha (Homo sapiens) (UniProt Q5VT25). The note with it: at 0.1 µM.
The target is the same in experiment [12]. Conditions: at 1 µM.
In experiment [13] the target is Serine/threonine-protein kinase MRCK beta (Homo sapiens) (UniProt Q9Y5S2). Conditions: at 0.1 µM.
Experiment [14] has the same target. Conditions: at 1 µM.
The target in experiment [15] is Ribosomal protein S6 kinase alpha-5 (Homo sapiens) (UniProt O75582). The note with it: at 0.1 µM.
Experiment [16] has the same target. The note with it: at 1 µM.
The target in experiment [17] is Ribosomal protein S6 kinase alpha-4 (Homo sapiens) (UniProt O75676). Conditions: at 0.1 µM.
For experiment [18] the target is unchanged. Conditions: at 1 µM.
Experiment [19] concerns the target Ribosomal protein S6 kinase beta-1 (Homo sapiens) (UniProt P23443). The note with it: at 0.1 µM.
Experiment [20] has the same target. Conditions: at 1 µM.

The structures appear in SMILES notation.

Sequence of Ribosomal protein S6 kinase alpha-4 (Homo sapiens) (O75676 whole entry, looked up): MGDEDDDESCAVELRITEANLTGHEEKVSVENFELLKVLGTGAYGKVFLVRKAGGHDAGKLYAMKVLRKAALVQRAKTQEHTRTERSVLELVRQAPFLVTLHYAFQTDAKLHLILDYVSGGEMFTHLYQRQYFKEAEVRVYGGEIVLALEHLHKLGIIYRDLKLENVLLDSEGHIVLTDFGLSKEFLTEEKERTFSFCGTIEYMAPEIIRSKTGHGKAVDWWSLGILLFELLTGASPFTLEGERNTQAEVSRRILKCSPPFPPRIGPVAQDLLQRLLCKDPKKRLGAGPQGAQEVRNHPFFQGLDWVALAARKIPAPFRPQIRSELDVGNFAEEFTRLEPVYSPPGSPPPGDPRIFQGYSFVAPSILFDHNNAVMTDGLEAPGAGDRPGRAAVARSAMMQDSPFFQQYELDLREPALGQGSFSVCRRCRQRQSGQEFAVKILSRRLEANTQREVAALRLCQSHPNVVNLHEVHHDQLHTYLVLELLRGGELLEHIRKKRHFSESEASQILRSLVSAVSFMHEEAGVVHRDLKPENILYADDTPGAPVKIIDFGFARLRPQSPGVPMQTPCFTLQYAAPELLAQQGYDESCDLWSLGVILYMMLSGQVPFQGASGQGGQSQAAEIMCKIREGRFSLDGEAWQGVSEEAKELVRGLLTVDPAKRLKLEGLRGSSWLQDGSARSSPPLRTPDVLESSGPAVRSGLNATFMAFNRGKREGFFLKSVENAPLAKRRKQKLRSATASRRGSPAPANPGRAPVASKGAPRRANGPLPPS
Sequence of Serine/threonine-protein kinase MRCK alpha (Homo sapiens) (Q5VT25 whole entry): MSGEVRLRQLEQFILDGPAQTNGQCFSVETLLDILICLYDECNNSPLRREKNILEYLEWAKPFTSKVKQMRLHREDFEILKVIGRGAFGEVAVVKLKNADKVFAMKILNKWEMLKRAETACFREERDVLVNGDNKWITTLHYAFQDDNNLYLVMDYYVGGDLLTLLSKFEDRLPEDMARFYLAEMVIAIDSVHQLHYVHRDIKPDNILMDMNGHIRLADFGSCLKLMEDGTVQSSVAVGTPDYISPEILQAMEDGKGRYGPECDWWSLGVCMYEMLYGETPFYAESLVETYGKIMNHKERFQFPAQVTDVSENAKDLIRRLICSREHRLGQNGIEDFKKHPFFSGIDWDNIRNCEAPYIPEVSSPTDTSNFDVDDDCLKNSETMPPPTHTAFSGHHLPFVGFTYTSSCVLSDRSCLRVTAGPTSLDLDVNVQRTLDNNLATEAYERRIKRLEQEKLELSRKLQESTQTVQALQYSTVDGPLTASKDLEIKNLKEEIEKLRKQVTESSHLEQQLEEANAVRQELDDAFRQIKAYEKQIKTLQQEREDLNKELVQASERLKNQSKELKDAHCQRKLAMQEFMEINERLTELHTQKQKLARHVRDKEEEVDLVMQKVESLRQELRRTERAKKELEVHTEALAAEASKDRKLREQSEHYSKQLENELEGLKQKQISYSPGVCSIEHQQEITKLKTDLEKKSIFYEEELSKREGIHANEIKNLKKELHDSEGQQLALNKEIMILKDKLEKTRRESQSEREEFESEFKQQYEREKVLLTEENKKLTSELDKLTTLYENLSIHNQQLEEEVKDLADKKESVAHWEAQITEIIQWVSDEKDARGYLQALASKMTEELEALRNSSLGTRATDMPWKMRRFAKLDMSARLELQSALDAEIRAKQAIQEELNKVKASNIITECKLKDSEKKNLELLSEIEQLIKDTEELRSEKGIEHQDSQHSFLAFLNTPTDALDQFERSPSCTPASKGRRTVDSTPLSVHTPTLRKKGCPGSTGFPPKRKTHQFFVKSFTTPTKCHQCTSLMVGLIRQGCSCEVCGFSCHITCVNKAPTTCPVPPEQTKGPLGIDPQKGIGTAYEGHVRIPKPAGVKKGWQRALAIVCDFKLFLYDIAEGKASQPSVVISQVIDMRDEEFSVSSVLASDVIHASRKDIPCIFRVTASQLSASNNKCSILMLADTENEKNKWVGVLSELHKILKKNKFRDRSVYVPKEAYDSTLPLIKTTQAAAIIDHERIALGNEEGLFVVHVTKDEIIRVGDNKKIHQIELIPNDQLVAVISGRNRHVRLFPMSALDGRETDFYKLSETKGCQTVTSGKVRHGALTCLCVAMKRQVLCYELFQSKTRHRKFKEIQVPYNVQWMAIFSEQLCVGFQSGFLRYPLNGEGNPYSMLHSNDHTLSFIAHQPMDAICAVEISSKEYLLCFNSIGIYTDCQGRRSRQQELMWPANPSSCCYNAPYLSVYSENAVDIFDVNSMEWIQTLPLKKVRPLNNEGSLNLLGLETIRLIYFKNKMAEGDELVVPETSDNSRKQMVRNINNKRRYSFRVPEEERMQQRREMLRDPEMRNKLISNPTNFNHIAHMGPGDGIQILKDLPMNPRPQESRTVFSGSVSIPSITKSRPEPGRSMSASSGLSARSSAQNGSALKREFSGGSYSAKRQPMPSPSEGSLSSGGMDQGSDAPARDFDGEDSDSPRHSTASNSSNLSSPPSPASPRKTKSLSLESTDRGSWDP
Sequence of RAC-beta serine/threonine-protein kinase (Homo sapiens) (P31751 whole entry): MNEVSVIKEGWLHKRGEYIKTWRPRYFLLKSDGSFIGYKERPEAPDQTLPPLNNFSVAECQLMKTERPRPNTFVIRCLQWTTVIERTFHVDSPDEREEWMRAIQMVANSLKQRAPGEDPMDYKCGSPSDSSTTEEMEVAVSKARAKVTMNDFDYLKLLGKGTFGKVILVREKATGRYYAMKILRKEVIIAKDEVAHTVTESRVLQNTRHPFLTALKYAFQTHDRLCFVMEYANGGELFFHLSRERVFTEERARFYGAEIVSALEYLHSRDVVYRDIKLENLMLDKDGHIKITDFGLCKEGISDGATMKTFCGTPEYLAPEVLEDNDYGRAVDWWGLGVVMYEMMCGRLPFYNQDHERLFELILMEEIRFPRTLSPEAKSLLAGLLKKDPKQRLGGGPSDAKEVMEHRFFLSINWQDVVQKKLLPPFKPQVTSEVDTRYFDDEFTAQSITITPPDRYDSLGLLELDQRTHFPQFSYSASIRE
Sequence of Serine/threonine-protein kinase MRCK beta (Homo sapiens) (Q9Y5S2 whole entry): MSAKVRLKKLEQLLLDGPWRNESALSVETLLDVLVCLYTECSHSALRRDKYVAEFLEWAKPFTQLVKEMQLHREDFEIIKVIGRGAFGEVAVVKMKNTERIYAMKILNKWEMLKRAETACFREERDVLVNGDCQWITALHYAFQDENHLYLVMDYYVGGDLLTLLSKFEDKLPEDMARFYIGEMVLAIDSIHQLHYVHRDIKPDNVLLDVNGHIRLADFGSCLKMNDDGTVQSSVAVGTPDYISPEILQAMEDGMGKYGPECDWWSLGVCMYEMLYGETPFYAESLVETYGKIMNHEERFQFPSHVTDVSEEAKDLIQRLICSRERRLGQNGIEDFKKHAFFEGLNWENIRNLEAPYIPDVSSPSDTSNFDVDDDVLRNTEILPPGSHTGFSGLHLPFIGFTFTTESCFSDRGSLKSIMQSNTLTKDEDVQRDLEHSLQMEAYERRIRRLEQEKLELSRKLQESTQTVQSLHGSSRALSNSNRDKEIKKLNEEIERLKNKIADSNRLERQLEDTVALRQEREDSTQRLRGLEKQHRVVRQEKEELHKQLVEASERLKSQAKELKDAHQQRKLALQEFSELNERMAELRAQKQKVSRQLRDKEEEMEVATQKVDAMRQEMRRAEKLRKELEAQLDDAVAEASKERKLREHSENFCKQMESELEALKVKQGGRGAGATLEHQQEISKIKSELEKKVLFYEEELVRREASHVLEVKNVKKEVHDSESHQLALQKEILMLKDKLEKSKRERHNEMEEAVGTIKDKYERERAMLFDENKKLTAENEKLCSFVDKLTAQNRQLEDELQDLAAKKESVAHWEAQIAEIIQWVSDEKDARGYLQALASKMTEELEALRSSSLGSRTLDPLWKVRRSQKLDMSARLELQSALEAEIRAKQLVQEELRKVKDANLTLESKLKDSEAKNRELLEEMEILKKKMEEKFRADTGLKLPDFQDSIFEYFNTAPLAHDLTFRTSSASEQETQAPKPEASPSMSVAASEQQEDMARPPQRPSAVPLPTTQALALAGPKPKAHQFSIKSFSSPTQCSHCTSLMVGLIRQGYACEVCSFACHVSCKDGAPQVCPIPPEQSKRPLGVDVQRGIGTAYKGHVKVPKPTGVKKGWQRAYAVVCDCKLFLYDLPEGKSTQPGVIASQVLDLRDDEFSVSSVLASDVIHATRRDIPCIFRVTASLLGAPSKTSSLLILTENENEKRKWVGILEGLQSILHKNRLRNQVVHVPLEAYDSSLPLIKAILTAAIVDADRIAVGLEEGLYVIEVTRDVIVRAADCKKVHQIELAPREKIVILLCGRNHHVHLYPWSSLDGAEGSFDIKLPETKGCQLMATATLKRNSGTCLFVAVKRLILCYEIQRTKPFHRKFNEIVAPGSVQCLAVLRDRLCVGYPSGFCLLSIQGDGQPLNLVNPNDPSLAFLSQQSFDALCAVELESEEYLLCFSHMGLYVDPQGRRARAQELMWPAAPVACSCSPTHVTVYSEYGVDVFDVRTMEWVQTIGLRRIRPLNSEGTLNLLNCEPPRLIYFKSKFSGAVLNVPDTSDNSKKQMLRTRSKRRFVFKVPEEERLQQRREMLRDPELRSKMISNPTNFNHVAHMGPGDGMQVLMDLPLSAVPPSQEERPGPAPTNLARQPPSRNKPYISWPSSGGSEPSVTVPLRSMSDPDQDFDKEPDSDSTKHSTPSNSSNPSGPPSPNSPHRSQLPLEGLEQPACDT

On to `COc1cc2ncn(-c3cc(O[C@@H](C)c4ccccc4Cl)c(C(N)=O)s3)c2cc1OC`, for which the inhibition (in general, the drop in the measured response relative to a control, in per cent) in [1] amounted to 0.32%; in experiment [2], 1.3%; in experiment [3] it was 1.65%; in experiment [4], 1.94%; in experiment [5] it was 1.85%; in experiment [6] it was 1.32%. Moreover, the inhibition in experiment [7] is 0.89%; in [8], 2.39%; in experiment [9], 9.14%; in experiment [10] it was 4.64%; in experiment [11] it was 1.42%; in experiment [12] it was 0.91%. The inhibition in experiment [13] amounted to 0.43%; in experiment [14], 3.35%; in experiment [15], 11.4%; in [16] it was 11.6%; in [17], 4.79%; in experiment [18], 5.46%. In addition, the inhibition in experiment [19] was determined as 0.94%; in [20], 2.16%.

Turning to `O=C1NC(=O)C(c2ccc(Cl)cc2)=C1Nc1ccc(Cl)c(C(=O)O)c1`, the inhibition in experiment [1] was -1.69%; in [2], -1.52%; in experiment [3] it was -2.06%; in experiment [4], -1.58%; in experiment [5], -1.65%; in experiment [6] it was -1.06%. Further, the inhibition was 2.37% in experiment [7]; -0.84% in [8]; -5.23% in experiment [9]; -4.79% in experiment [10]; -0.29% in experiment [11]; -0.46% in experiment [12]. The inhibition in experiment [13] was 0.31%; in experiment [14] it was -0.42%; in [15], -1.75%; in experiment [16], -1.95%; in [17] it was -2.17%; in experiment [18], -1.54%. The figures for the inhibition in experiment [19] and in experiment [20] were -1.54% and -1.25%, respectively.

`Cc1nn(C)c2cc(N(C)c3ccnc(Nc4cccc(S(N)(=O)=O)c4)n3)ccc12`: the inhibition in experiment [1] turned out to be 0.47%; in experiment [2], 0.23%; in [3], 1.6%; in experiment [4] it was 2.15%; in [5] it was 1.22%; in [6] it was 1.54%. Also, the inhibition in experiment [7] is 3.92%; in experiment [8] it was 3.28%; in [9] it was 2.2%; in experiment [10], 10.5%; in experiment [11], -1.1%; in experiment [12], 2.42%. The inhibition in experiment [13] came to 1.01%; in experiment [14], 3.81%; in experiment [15], 10.5%; in experiment [16] it was 11.1%; in experiment [17], 4.88%; in experiment [18] it was 6.94%. In addition, the inhibition turned out to be 2.3% in experiment [19] and 2.85% in experiment [20].

On to `O=C1NC(=O)C(c2cccc(Cl)c2)=C1Nc1ccc(O)c(Cl)c1`, for which the inhibition was 0.39% in [1]; 1.25% in experiment [2]; 0.32% in [3]; -0.16% in experiment [4]; 0.98% in experiment [5]; 0.23% in experiment [6]. For the same molecule, the inhibition in experiment [7] worked out at 2.15%; in [8], 1%; in experiment [9], 0.66%; in [10], 6.41%; in experiment [11] it was 0.28%; in experiment [12] it was 3.73%. Besides, the inhibition worked out at 1.27% in [13]; 2.02% in experiment [14]; 0.69% in [15]; 2.04% in experiment [16]; 0.07% in experiment [17]; 3.61% in [18]. In addition, the values for the inhibition in experiment [19] and in [20] were 0.45% and 0.8%, respectively.

As to `CS(=O)(=O)Nc1ccc(N/C=C2\C(=O)Nc3ccccc32)cc1`, the inhibition in experiment [1] was -2.28%; in experiment [2], -2.1%; in experiment [3], -3.92%; in experiment [4], -2.28%; in experiment [5], -3.25%; in experiment [6], 1.91%. The inhibition was -1.94% in [7]; 0.5% in experiment [8]; -1.39% in experiment [9]; -5.45% in [10]; -2.44% in [11]; -0.5% in experiment [12]. Also, the inhibition in [13] is 0.24%; in experiment [14], -0.45%; in experiment [15], -1.26%; in [16], -0.97%; in [17], -0.53%; in [18], 7.44%. For the same molecule, the inhibition in [19] was -0.58%; in [20], 3.4%.

For the molecule `CCn1c(-c2nonc2N)nc2c(N3CCCC3)nccc21`, the inhibition in experiment [1] is -2.09%; in [2] it was -2.19%; in experiment [3] it was -3.12%; in experiment [4], -0.45%; in [5] it was -0.61%; in experiment [6] it was 1.15%. Besides, the inhibition is 0.48% in [7]; 2.71% in experiment [8]; -7.43% in experiment [9]; 0.27% in experiment [10]; -0.27% in experiment [11]; 5.42% in experiment [12]. The inhibition in experiment [13] was -0.1%; in experiment [14], 2.55%; in experiment [15] it was -0.19%; in experiment [16], 11.2%; in [17], -0.68%; in experiment [18], 3.67%. For the same molecule, the inhibition was -0.49% in experiment [19] and 8.23% in experiment [20].

These data come from ChEMBL document CHEMBL1961873, “Compounds: GSK PKIS; Assays: Nanosyn kinase panel” (2012).
